NPR2 activator – GC-B (human) receptor activation; activation, % at 10 µM; P20594; HEK293-GC-B cells, CNP EC30, cGMP TR-FRET; 0% at EC30 CNP, 100% saturating CNP; 0.11% of 370,000 active;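 active = activation at 10 µM reaching about 35% in either raw or pattern-adjusted values, limit read from the data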
ADAM17 inh – inhibitors of human ADAM17. P78536. 0.83% of 370,000 active. recombinant ADAM17, EDANS/DABCYL FRET peptide cleavage. inhibition, % at 6.95 µM. AID 720648;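 active = inhibition above the mean of compounds lying between control limits plus 3 SD, set per campaign, cut at about 8.5% in these data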
FAS TE block – inhibitors of human fatty acid synthase thioesterase domain. recombinant FAS-TE, OMFH fluorogenic substrate, fluorescence endpoint. 0.67% of 360,000 active. AID 602261. P49327. inhibition, % at 15 µM;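 active = compounds whose normalised, plate-corrected inhibition of enzyme fluorescence in the single-dose primary screen is 50% or more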
Target sequence (P49327 whole entry, looked up, the tested form may be a part): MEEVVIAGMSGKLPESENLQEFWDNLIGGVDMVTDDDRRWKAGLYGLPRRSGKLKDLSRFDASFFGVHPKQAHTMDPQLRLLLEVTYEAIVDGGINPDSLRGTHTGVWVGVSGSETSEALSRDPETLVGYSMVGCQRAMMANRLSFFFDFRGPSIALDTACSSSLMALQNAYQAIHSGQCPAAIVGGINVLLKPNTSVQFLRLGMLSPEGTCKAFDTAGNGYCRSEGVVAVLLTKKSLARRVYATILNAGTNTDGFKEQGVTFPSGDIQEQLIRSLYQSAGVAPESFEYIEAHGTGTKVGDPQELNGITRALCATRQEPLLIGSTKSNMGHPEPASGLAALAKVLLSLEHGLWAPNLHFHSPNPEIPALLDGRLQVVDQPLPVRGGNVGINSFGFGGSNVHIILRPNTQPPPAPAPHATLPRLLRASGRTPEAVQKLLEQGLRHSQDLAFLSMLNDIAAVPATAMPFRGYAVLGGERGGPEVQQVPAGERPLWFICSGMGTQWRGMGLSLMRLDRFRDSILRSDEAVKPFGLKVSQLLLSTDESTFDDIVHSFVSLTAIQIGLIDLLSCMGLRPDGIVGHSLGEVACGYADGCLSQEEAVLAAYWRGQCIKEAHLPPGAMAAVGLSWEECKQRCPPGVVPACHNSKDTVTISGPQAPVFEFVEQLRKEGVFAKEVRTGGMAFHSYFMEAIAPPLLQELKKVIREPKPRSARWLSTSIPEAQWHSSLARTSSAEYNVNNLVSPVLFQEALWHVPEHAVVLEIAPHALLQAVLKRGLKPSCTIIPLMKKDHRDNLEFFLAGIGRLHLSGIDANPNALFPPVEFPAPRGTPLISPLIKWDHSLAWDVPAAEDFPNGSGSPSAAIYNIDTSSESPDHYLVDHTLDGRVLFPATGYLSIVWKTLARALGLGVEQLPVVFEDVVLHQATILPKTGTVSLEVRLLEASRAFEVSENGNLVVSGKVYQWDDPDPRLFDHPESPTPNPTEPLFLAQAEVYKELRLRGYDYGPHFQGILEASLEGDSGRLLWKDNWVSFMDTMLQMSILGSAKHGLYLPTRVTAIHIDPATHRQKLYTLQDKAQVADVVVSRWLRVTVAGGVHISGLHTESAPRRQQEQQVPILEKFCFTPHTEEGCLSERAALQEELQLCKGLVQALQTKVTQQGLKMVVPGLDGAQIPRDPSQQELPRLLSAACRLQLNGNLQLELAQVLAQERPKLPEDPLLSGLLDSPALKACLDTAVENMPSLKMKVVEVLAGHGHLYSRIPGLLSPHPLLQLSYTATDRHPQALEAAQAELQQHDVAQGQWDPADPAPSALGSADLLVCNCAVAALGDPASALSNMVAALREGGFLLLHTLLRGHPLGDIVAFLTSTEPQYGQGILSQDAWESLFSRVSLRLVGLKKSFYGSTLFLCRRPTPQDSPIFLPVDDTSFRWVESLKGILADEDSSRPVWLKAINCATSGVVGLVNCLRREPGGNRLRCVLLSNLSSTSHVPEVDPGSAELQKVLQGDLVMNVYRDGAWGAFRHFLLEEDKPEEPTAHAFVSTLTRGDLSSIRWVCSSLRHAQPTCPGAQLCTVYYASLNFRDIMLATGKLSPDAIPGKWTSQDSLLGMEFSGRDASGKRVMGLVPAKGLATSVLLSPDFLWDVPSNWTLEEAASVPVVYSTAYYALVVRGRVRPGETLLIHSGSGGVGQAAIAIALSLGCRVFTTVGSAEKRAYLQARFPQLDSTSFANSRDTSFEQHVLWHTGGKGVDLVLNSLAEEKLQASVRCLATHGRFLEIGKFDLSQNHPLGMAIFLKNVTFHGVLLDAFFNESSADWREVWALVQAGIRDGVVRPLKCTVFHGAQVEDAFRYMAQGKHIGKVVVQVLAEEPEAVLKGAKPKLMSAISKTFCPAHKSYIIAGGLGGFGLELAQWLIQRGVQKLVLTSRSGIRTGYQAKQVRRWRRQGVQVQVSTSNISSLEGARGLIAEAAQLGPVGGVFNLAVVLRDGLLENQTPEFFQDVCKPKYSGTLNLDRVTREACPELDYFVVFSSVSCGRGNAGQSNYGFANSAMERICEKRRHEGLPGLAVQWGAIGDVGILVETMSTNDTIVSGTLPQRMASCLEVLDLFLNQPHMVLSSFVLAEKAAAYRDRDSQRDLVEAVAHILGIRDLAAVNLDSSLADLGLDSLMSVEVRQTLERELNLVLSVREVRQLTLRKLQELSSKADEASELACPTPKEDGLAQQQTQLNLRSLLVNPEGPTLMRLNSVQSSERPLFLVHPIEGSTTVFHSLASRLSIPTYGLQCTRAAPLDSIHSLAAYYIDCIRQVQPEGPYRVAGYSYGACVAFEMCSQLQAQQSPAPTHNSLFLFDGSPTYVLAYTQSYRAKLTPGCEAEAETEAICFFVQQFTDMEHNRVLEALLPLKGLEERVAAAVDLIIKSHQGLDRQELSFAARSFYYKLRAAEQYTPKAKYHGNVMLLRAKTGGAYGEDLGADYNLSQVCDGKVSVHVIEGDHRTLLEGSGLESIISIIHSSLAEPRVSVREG
NPR1 activator – GC-A (human) enzyme activation; HEK293 GC-A cells, cGMP TR-FRET, EC30 ANP; 0% at EC30 ANP, 100% saturating ANP; 0.14% of 370,000 active; P16066; activation, % at 10 µM; in the data active = activation above about 40%
ADAM10 inh – inhibitors of human ADAM10. O14672. recombinant ADAM10, EDANS/DABCYL FRET peptide cleavage, 3 h. inhibition, % at 7 µM. 0.62% of 370,000 active. AID 720582;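 active = inhibition above a per-campaign cutoff equal to the mean of compounds falling between control-based bounds plus 3 SD, cut at about 20% in these data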
A number is an active result. An excerpt weighted towards active compounds, which were near 2% of everything screened.

Results for COC(=O)[C@H](C(C)C)N(CCCc1cn(Cc2ccc(C)cc2)nn1)S(=O)(=O)c1ccccc1Br ?
NPR2 activator: inactive; ADAM17 inh: inactive; NPR1 activator: inactive; ADAM10 inh: inactive

Results for CC(C)(C)c1ccc2c(c1)OC(C(=O)N/N=C\c1ccc(-c3cccc(C(=O)O)c3)o1)CO2 (centres undefined) ?
NPR2 activator: inactive; ADAM17 inh: inactive; FAS TE block: inactive; NPR1 activator: inactive; ADAM10 inh: inactive

Results for O=C(Nc1ccc(Oc2cccnc2)cc1)c1cccc([N+](=O)[O-])c1 ?
FAS TE block: 57

Results for O=S(=O)(c1ccccc1)[C@@]1(c2ccccc2)C[C@@H]2ON=C(c3cccc(Br)c3)[C@@H]2C1 ?
NPR2 activator: inactive; ADAM17 inh: inactive; FAS TE block: 55; NPR1 activator: inactive; ADAM10 inh: inactive

What do the screens show for `O=C(Cn1ncc2c3ccccc3n(Cc3ccccc3F)c2c1=O)N1CCN(c2ccccn2)CC1`?
NPR2 activator: 41; ADAM17 inh: inactive; FAS TE block: inactive; NPR1 activator: inactive; ADAM10 inh: inactive

Results for COC(=O)[C@H]1C[C@@]2(CC=C(C)C)c3ccccc3N(C(=O)OC(C)(C)C)[C@H]2N1C(=O)OC(C)(C)C ?
NPR2 activator: inactive; ADAM17 inh: inactive; NPR1 activator: inactive; ADAM10 inh: inactive

Results for CCCCSc1nc2c([nH]1)c(=S)n(C)c(=O)n2C ?
NPR2 activator: 37; ADAM17 inh: inactive; FAS TE block: inactive; NPR1 activator: inactive; ADAM10 inh: inactive

What do the screens show for `NC(=S)N/N=C1\CC(c2ccc3c(c2)OCCCO3)Oc2ccc(F)cc21` (centres undefined)?
NPR2 activator: inactive; ADAM17 inh: inactive; FAS TE block: inactive; NPR1 activator: inactive; ADAM10 inh: inactive

How did O=C(CSc1nnc(COc2ccccc2)n1-c1ccc(Cl)cc1)Nc1ccc(OCc2ccccc2)cc1 do in these assays?
NPR2 activator: inactive; ADAM17 inh: inactive; NPR1 activator: inactive; ADAM10 inh: inactive

What do the screens show for `c1ccc(CNc2nc(-c3cccs3)nc3ccccc23)nc1`?
NPR2 activator: inactive; ADAM17 inh: inactive; FAS TE block: inactive; NPR1 activator: inactive; ADAM10 inh: inactive

What do the screens show for `N#CCCN1CCN(C(=S)c2ccc(-c3cc(Cl)ccc3Cl)o2)CC1`?
NPR2 activator: 97; ADAM17 inh: inactive; FAS TE block: inactive; NPR1 activator: inactive; ADAM10 inh: inactive

What do the screens show for `COC(=O)CSc1nn(-c2ccc(F)cc2)c(=S)s1`?
NPR2 activator: inactive; ADAM17 inh: inactive; FAS TE block: inactive; NPR1 activator: 40; ADAM10 inh: inactive

What do the screens show for `Cc1ccc(S(=O)(=O)N2CCCC2C(=O)N2CCN(c3ccccc3)CC2)cc1` (centres undefined)?
NPR2 activator: inactive; ADAM17 inh: inactive; NPR1 activator: inactive; ADAM10 inh: inactive

How did CCCOC(=O)CSc1nnc(-c2ccc(Cl)cc2Cl)o1 do in these assays?
NPR2 activator: inactive; ADAM17 inh: inactive; FAS TE block: inactive; NPR1 activator: 63; ADAM10 inh: inactive

Results for COc1ccc(Nc2ccc3c(c2)=NC2(CCCCC2)[N+]=3[O-])cc1 ?
ADAM17 inh: 9.7; FAS TE block: inactive; ADAM10 inh: inactive

Results for CCn1cnc2c1c(=O)n(CC(=O)N1CCc3ccccc31)c(=O)n2Cc1ccccc1 ?
NPR2 activator: inactive; ADAM17 inh: inactive; FAS TE block: inactive; NPR1 activator: inactive; ADAM10 inh: inactive

Results for COCCCNC(=O)C[C@H]1C[C@@]2(C(=O)OC)C(=C[C@H](C(C)C)O[C@@H]2C2CC2)N(Cc2ccc3c(c2)OCO3)C1=O ?
NPR2 activator: inactive; ADAM17 inh: inactive; NPR1 activator: inactive; ADAM10 inh: inactive

How did ClCc1nnc(-c2cc3c(s2)CCCC3)o1 do in these assays?
NPR2 activator: inactive; ADAM17 inh: inactive; FAS TE block: inactive; NPR1 activator: 54; ADAM10 inh: inactive

What do the screens show for `O=C(c1ccc(Cl)c(Cl)c1)N1CCC(=O)N(C(COCc2cccc(Cl)c2)Cc2ccccc2)CC1` (centres undefined)?
NPR2 activator: inactive; ADAM17 inh: 13; FAS TE block: inactive; NPR1 activator: inactive; ADAM10 inh: 29

Results for CCOC(=O)c1sc(=S)n(C)c1NC(=O)c1ccc(OC)cc1 ?
NPR2 activator: inactive; ADAM17 inh: inactive; FAS TE block: inactive; NPR1 activator: inactive; ADAM10 inh: inactive

How did COc1cc(CN2CCN(c3ncc(Cc4ccccc4)cn3)CC2)cc(OC)c1 do in these assays?
NPR2 activator: inactive; ADAM17 inh: inactive; NPR1 activator: inactive; ADAM10 inh: inactive

What do the screens show for `COc1cc(C(=O)NCCC(c2ccccc2)c2ccccc2)cc(OC)c1OC`?
NPR2 activator: 118; ADAM17 inh: inactive; FAS TE block: inactive; NPR1 activator: inactive; ADAM10 inh: inactive

Results for O=C(N[C@H]1CCCCNC1=O)c1cc(COc2ccc(F)cc2F)on1 ?
NPR2 activator: inactive; ADAM17 inh: inactive; FAS TE block: inactive; NPR1 activator: 65.9; ADAM10 inh: inactive

How did CCOc1ccc(-n2c(SCC(=O)Nc3cc(C)on3)nc3c([nH]c4ccccc43)c2=O)cc1 do in these assays?
NPR2 activator: inactive; ADAM17 inh: inactive; FAS TE block: inactive; NPR1 activator: 71; ADAM10 inh: inactive

Results for O=C(Nc1ccc(Cl)c(Cl)c1)C1CCN(c2ncccn2)CC1 ?
NPR2 activator: inactive; ADAM17 inh: inactive; NPR1 activator: inactive; ADAM10 inh: inactive

How did O=C(COC(=O)c1cnc(Cl)c(Cl)c1)c1ccc(F)cc1 do in these assays?
NPR2 activator: inactive; ADAM17 inh: inactive; FAS TE block: inactive; NPR1 activator: 52; ADAM10 inh: inactive

Results for Cn1c(=O)cc(OCCCC(=O)Nc2cc(-c3ccncc3)ccn2)c2ccccc21 ?
NPR2 activator: inactive; ADAM17 inh: inactive; NPR1 activator: inactive; ADAM10 inh: inactive

Results for C=CCN(CC#Cc1ccccc1)CC1CC1 ?
NPR2 activator: inactive; ADAM17 inh: inactive; NPR1 activator: inactive; ADAM10 inh: inactive

How did COc1ccc(Nc2c(-c3ccc(OC)cc3)nc3cnccn23)cc1 do in these assays?
NPR2 activator: 49; ADAM17 inh: inactive; FAS TE block: inactive; NPR1 activator: 50; ADAM10 inh: inactive

What do the screens show for `Cc1ccc(NC(=O)COc2ccc(N(C)S(=O)(=O)c3ccc(F)cc3)cc2)cc1`?
NPR2 activator: inactive; ADAM17 inh: inactive; FAS TE block: inactive; NPR1 activator: inactive; ADAM10 inh: inactive

Results for CCNc1nc2c(c(=O)n(C)c(=O)n2C)n1Cc1ccc(Cl)cc1 ?
NPR2 activator: inactive; ADAM17 inh: inactive; FAS TE block: inactive; NPR1 activator: inactive; ADAM10 inh: inactive
